Source: PubChem BioAssay (NCATS)
Inconclusive results are not listed. Active and inactive are the calls of the source. Calls come from the whole dose curve; as a rule, active = well fitted curve in the direction sought with a large enough effect; inconclusive = small, poorly fitted or top-dose-only effect, or another doubt; inactive = no such curve, though single readings can be large; an effect the other way counts as inactive or inconclusive.

Columns and labels:
[1] = Quantitative highthroughput screen to assess conditional lethalithy of NOMO1 cells grown in Human Plasma-Like Medium with dialyzed fetal bovine serum (HPLM+ds) (AID 1963878); note: potency is the fitted concentration of half-maximal effect; nearly all actives have a fitted effect of over 35% in size
Outline: (§1)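 Each medium arm—HPLM with 10% dialyzed FBS, or RPMI1640 with 5 mM glucose and 10% untreated or dialyzed FBS—was screened against an 11-point, 3-fold compound titration for 48 h at 37 °C, with CellTiter-Glo luminescence as endpoint.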

[2] = Quantitative highthroughput screen to assess conditional lethalithy of P12 Ichikawa cells grown in Human Plasma-Like Medium with dialyzed fetal bovine serum (HPLM+ds) (AID 1963879); conditions: Potency: viability; note: nearly all actives have a fitted effect of over 35% in size; note: potency is the fitted concentration of half-maximal effect; for viability: series mostly up to about 46 µM
Outline: as §1

[3] = Quantitative highthroughput screen to assess conditional lethalithy of SEM cells grown in RPMI1640 with unreated serum (RPMI+s) (AID 1963883); note: nearly all actives have a fitted effect of over 35% in size; note: potency is the fitted concentration of half-maximal effect
Outline: as §1

[4] = Quantitative highthroughput screen to assess conditional lethalithy of P12 Ichikawa cells grown in RPMI1640 with dialyzed fetal bovine serum (RPMI+ds) (AID 1963880); conditions: Potency: P12-Ichikawa viability; note: nearly all actives have a fitted effect of over 35% in size; note: potency is the fitted concentration of half-maximal effect
Outline: as §1

[5] = Quantitative highthroughput screen to assess conditional lethalithy of P12 Ichikawa cells grown in RPMI1640 with untreated serum (RPMI+s) (AID 1963881); conditions: Potency: viability; note: nearly all actives have a fitted effect of over 35% in size; note: potency is the fitted concentration of half-maximal effect; for viability: series mostly up to about 46 µM
Outline: as §1

[6] = Quantitative highthroughput screen to assess conditional lethalithy of SEM cells grown in Human Plasma-Like Medium with dialyzed fetal bovine serum (HPLM+ds) (AID 1963882); note: nearly all actives have a fitted effect of over 35% in size; note: potency is the fitted concentration of half-maximal effect; for viability: series mostly up to about 46 µM
Outline: as §1

[7] = Quantitative highthroughput screen to assess conditional lethalithy of SEM cells grown in RPMI1640 with dialyzed fetal bovine serum (RPMI+ds) (AID 1963884); note: nearly all actives have a fitted effect of over 35% in size; note: potency is the fitted concentration of half-maximal effect; for viability: series mostly up to about 46 µM
Outline: as §1

[8] = Cellular viability qHTS for adrenocortical cancer (ACC) cell line NCI-H295R (AID 1963990); note: nearly all actives have a fitted effect of over 60% in size
Outline: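 Luminescent ATP read-out (CellTiter-Glo, 20 min RT) after 48 h drug exposure of NCI-H295R cells; a titration up to 46 uM final. Data normalized to doxorubicin (100% inhibition) and DMSO (0%); 4-parameter fit gives IC50, max response.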

Measured: Potency

CC[C@H]1OC(=O)[C@H](C)[C@@H](O[C@H]2C[C@@](C)(OC)[C@@H](O)[C@H](C)O2)[C@H](C)[C@@H](O[C@@H]2O[C@@H](C)C[C@H](N(C)C)[C@@H]2O)[C@](C)(O)C[C@@H](C)C(=O)[C@H](C)[C@@H](O)[C@]1(C)O
active: [1] 9.35 µM | [2] 16.6 µM | [3] 10.5 µM

C[C@]12C=CC(=O)C=C1CC[C@@H]1[C@@H]2[C@@H](O)C[C@@]2(C)[C@@H]1CC[C@]2(O)C(=O)CO
active: [2] 16.6 µM | [4] 7.43 µM | [5] 6.62 µM | [6] 6.62 µM

CO[C@H]1O[C@@H]2O[C@@]3(C)CC[C@@H]4[C@@H](C)CC[C@@H]([C@H]1C)[C@@]24OO3
inactive: [2] | [6]
active: [4] 14.8 µM | [5] 16.6 µM

COc1nc(-c2ccc3c(c2)OCO3)n(-c2ccc(NC(=O)CSc3ccccc3)cc2)n1
active: [1] 20.9 µM
inactive: all other assays above

COc1cc(O)c2c(c1)C(=O)c1cc(C)cc(O)c1C2=O
active: [1] 9.11 µM | [6] 6.45 µM | [7] 5.12 µM

CCOC(=O)[C@H](CCc1ccccc1)N[C@@H](C)C(=O)N1[C@@H](C(=O)O)C[C@H]2CCC[C@@H]21
active: [1] 23.5 µM | [3] 20.9 µM

CC(=O)NCC(=O)N1[C@H]2CC[C@H]1c1cc(Nc3ncc(C(F)(F)F)c(NC4CCC4)n3)ccc12
active: [1] 0.296 µM | [2] 0.132 µM | [5] 0.132 µM | [6] 0.118 µM | [3] 0.105 µM | [7] 0.105 µM
